# Test results taken from PubChem BioAssay (Tox21).
# A number with no mark means an inactive call. Inconclusive results are not listed. Entries that show only a call come without a potency. Calls of active or inactive are those of the source. Unless noted, calls follow the shape of the dose curve; as a rule, active = well fitted curve in the direction sought with a large enough effect in the repeat runs; inconclusive = weak or mixed curves; inactive = no such curve, though single readings can be large; an effect the other way counts as inactive or inconclusive.
# What was measured:
# [1] = qHTS assay to identify small molecule agonists of the sonic hedgehog signaling (Shh) pathway (AID 1259368; calls by dose curve;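 also: NIH/3T3-derived 3T3Gli1-Luc cells carrying a stable Gli1-driven firefly luciferase reporter; series mostly up to about 92 µM; nearly all actives have a fitted effect of over 15% in size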)
# Summary of the method: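 Luminescent signal was taken as a measure of Gli1-controlled luciferase expression in stably transfected NIH/3T3-derived cells that had been treated for 24 hr with compounds delivered in DMSO.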
# [2] = qHTS assay to identify small molecule antagonists of the sonic hedgehog signaling (Shh) pathway (AID 1259369; calls by dose curve; also: nearly all actives have a fitted effect of over 45% in size; also: potency is read from the fitted curve at half-maximal effect)
# Summary of the method: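 Screening used 3T3Gli1-Luc cells at 2,000 per well, compounds delivered in DMSO, and conditioned medium as agonist stimulus; plates incubated 24hr at 37 C and 5% CO2 before a 30min luciferase step.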
# [3] = target: Estrogen receptor beta (Homo sapiens) (UniProt Q92731); assay: qHTS assay to identify small molecule agonists of the estrogen receptor beta (ER-beta) signaling pathway (AID 1259377; active = well fitted activation curve with a large enough effect in the signal ratio in the repeat runs, not every such curve was filed as active; the % refers to the signal ratio)
# Summary of the method: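 Screening used GripTite ER-beta-UAS-bla cells held in 2% charcoal-stripped FBS medium. After overnight (16 hr) compound incubation at 37C, beta-lactamase activity was detected with a FRET substrate by fluorescence.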
# [4] = target: Estrogen receptor beta (Homo sapiens) (UniProt Q92731); assay: qHTS assay to identify small molecule antagonists of the estrogen receptor beta (ER-beta) signaling pathway (AID 1259378; active = well fitted inhibition curve with a large enough effect in the signal ratio in the repeat runs, not every such curve was filed as active; the % refers to the signal ratio)
# Summary of the method: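 ER-beta-UAS-bla HEK293T (GripTite) cells in 2% charcoal-stripped FBS medium were preincubated 6 hr at 37C, dosed with compound, then stimulated with 1 nM E2 (final) for 16 hr; beta-lactamase reporter read by B/G FRET fluorescence after 2 hr substrate loading.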
# [5] = qHTS assay to identify small molecule agonists of the androgen receptor (AR) signaling pathway in the presence of an antagonist - cell viability counter screen (AID 1259379);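 also: MDA-kb2 human breast cancer cells carrying an MMTV luciferase reporter; series mostly up to about 92 µM; nearly all actives have a fitted effect of over 25% in size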
# Summary of the method: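 In MDA-kb2 cells (human breast carcinoma, MMTV-luciferase), compounds at 15 concentrations plus 3.0uM nilutamide; 16 hr, 37C, 0% CO2; CellTiter-Fluor fluorescence read for viability.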
# [6] = qHTS assay to identify small molecule agonists of the estrogen receptor beta (ER-beta) signaling pathway - cell viability counter screen (AID 1259380); also: nearly all actives have a fitted effect of over 30% in size
# Summary of the method: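 Viability of ER-beta-UAS-bla HEK293T cells was determined by CellTiter-Glo luminescence following 16 hr treatment with test compounds at 37C.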
# [7] = qHTS assay to identify small molecule antagonists of the estrogen receptor beta (ER-beta) signaling pathway - cell viability counter screen (AID 1259382); also: series mostly up to about 92 µM; nearly all actives have a fitted effect of over 55% in size
# Summary of the method: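 Tox21 10K library tested in qHTS format on ER-beta-bla HEK293T cells stimulated with 1nM E2; 16 hr treatment at 37C. Same-well CellTiter-Glo luminescence served as the cell viability measure.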
# [8] = qHTS assay to identify small molecule agonists or antagonists of the thyroid stimulating hormone receptor (TSHR) signaling pathway - wild type cell line counter screen (AID 1259384; calls by dose curve)
# Summary of the method: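 Wild-type HEK293 cells were plated 18 h at 37 C/5% CO2, pin-dosed with compound plus Ro20-1724 medium, held 30 min at room temperature, then given cAMP-d2 and anti-cAMP-cryptate; fluorescence was read after 1 h. Fifteen concentrations, triplicate.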
# [9] = target: Progesterone receptor (Homo sapiens) (UniProt P06401); assay: qHTS assay to identify small molecule agonists of the progesterone receptor (PR) signaling pathway (AID 1346784; calls by dose curve; also: nearly all actives have a fitted effect of over 30% in size; also: potency is read from the fitted curve at half-maximal effect)
# Summary of the method: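 Seed PR-UAS-bla HEK 293T cells (2% charcoal-stripped FBS), incubate 6 hr at 37C; add compounds in DMSO, 16 hr at 37C; add LiveBLAzer B/G substrate, 2 hr RT; read fluorescence intensity.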
# [10] = target: Progesterone receptor (Homo sapiens) (UniProt P06401); assay: qHTS assay to identify small molecule antagonists of the progesterone receptor (PR) signaling pathway (AID 1346795; active = well fitted inhibition curve with a large enough effect in the signal ratio in the repeat runs, not every such curve was filed as active; the % refers to the signal ratio)
# Summary of the method: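 Screening used a GripTite HEK293T line with PR-responsive UAS-beta-lactamase. Cells were challenged with compound in the presence of 1 nM R5020 final for 16 hr at 37C; B/G FRET substrate, 2 hr room temperature, fluorescence.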
# [11] = qHTS assay to identify small molecule agonists of the progesterone receptor (PR) signaling pathway - cell viability counter screen (AID 1346799; calls by dose curve; also: nearly all actives have a fitted effect of over 45% in size)
# Summary of the method: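 Using the same plates as the PR reporter screen, HEK293T PR-UAS-bla cells received compounds for 16 hr at 37C and were then lysed with CellTiter-Glo; luminescence was read 30 min later at room temperature.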
# [12] = qHTS assay to identify small molecule antagonists of the TGF-beta/Smad signaling pathway - cell viability counter screen (AID 1346824); also: nearly all actives have a fitted effect of over 50% in size
# Summary of the method: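 SBE-bla HEK 293T cells were plated overnight at 37 C, then given compounds in DMSO plus TGF-beta1 (added as 0.25 ng/mL solution) for 5 hr. After the bla read, CellTiter-Glo was added to the same wells and luminescence read after 30 min at room temperature.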
# [13] = qHTS assay to identify small molecule agonists of the TGF-beta/Smad signaling pathway - cell viability counter screen (AID 1346829); also: top concentration of the series differs between compounds; nearly all actives have a fitted effect of over 45% in size
# Summary of the method: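 Compound-treated SBE-bla HEK 293T cells (5 hr, 37 C) were assessed for viability with CellTiter-Glo in parallel with the reporter read.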
# [14] = qHTS assay to identify small molecule agonists of the TGF-beta/Smad signaling pathway (AID 1346859; active = well fitted activation curve with a large enough effect in the signal ratio in the repeat runs, not every such curve was filed as active; the % refers to the signal ratio; also: series mostly up to about 77 µM)
# Summary of the method: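 Beta-lactamase reporter activity downstream of Smad binding elements was measured in stably transfected HEK 293T cells; compounds were incubated for 5 hr, substrate for 2 hr at room temperature.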
# [15] = target: Thyrotropin-releasing hormone receptor (Homo sapiens) (UniProt P34981); assay: qHTS assay to identify small molecule antagonists of the thyrotropin-releasing hormone receptor (TRHR) signaling pathway (AID 1346877; active = well fitted inhibition curve with a large enough effect in the repeat runs, not every such curve was filed as active; also: series mostly up to about 51 µM)
# Summary of the method: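 In this cell-based calcium flux format, HEK293 cells expressing TRHR received test compound for 5 min before the agonist TRH (1 nM final). Dye loading lasted 2 h at 37 °C.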
# [16] = target: Estrogen receptor (Homo sapiens) (UniProt P03372); assay: qHTS assay to identify small molecule agonists of the estrogen receptor alpha (ER-alpha) signaling pathway in the presence of an antagonist (AID 1259383; calls by dose curve; also: top concentration of the series differs between compounds; nearly all actives have a fitted effect of over 15% in size)
# Summary of the method: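 In VM7Luc4E2 cells, 4,000 per well, compounds at 15 concentrations were co-incubated 22hr at 37C with 10.0nM final ICI-182,780. Luminescence from the stably transfected 4×ERE-luciferase reporter was recorded 30min after ONE-Glo addition.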
# [17] = target: Thyrotropin receptor (Homo sapiens) (UniProt P16473); assay: qHTS assay to identify small molecule antagonists of the thyroid stimulating hormone receptor (TSHR) signaling pathway (AID 1259385; calls by dose curve; also: nearly all actives have a fitted effect of over 20% in size)
# Summary of the method: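 TSHR-HEK293 cells were plated and held 18 h at 37C/5% CO2, then given compound plus Ro20-1724 and stimulated with TSH at 1.5 ng/mL final. After 30 min at room temperature, cAMP was detected with cAMP-d2/anti-cAMP-cryptate (1 h) by fluorescence.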
# [18] = qHTS assay to identify small molecule agonists of the estrogen receptor alpha (ER-alpha) signaling pathway in the presence of an antagonist - cell viability counter screen (AID 1259386);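 also: series mostly up to about 92 µM; cells exposed to compounds for 22 h at 37 °C before the viability read; nearly all actives have a fitted effect of over 30% in size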
# Summary of the method: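 Fluorescent CellTiter-Fluor viability signal from VM7Luc4E2 cells, with the reagent added during the final hour of a 22hr compound exposure at 37C in the presence of 10.0nM ICI-182,780.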
# [19] = qHTS assay to identify small molecule antagonists of the progesterone receptor (PR) signaling pathway - cell viability counter screen (AID 1346798); also: nearly all actives have a fitted effect of over 50% in size; also: potency is read from the fitted curve at half-maximal effect
# Summary of the method: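 Measures cytotoxicity in parallel with the PR antagonist reporter read: HEK293T PR-UAS-bla cells get compound and R5020 for 16 hr, and remaining viable cells are quantified by CellTiter-Glo luminescence.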
# [20] = target: Androgen receptor (Homo sapiens) (UniProt P10275); assay: qHTS assay to identify small molecule agonists of the androgen receptor (AR) signaling pathway in the presence of an antagonist (AID 1259381; calls by dose curve; also: nearly all actives have a fitted effect of over 15% in size)
# Summary of the method: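 Here, 15-concentration compound series were pin-transferred onto MDA-kb2 MMTV-luciferase cells already dosed with nilutamide (3.0uM final). After 16hr at 37C, ONE-Glo was added and luminescence read 30min later at room temperature.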
# Thyrotropin-releasing hormone receptor (Homo sapiens), sequence (P34981 whole entry, looked up): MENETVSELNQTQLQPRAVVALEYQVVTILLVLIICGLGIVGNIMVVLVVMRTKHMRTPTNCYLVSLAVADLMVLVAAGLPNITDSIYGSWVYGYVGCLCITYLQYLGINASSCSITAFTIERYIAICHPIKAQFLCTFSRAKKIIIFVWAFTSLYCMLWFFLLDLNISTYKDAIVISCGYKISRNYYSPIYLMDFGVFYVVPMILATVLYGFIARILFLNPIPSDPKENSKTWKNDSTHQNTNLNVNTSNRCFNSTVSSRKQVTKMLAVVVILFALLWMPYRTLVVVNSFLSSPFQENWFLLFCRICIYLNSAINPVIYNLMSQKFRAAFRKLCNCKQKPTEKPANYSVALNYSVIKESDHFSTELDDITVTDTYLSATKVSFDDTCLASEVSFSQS
# Estrogen receptor (Homo sapiens), sequence (P03372 whole entry, looked up): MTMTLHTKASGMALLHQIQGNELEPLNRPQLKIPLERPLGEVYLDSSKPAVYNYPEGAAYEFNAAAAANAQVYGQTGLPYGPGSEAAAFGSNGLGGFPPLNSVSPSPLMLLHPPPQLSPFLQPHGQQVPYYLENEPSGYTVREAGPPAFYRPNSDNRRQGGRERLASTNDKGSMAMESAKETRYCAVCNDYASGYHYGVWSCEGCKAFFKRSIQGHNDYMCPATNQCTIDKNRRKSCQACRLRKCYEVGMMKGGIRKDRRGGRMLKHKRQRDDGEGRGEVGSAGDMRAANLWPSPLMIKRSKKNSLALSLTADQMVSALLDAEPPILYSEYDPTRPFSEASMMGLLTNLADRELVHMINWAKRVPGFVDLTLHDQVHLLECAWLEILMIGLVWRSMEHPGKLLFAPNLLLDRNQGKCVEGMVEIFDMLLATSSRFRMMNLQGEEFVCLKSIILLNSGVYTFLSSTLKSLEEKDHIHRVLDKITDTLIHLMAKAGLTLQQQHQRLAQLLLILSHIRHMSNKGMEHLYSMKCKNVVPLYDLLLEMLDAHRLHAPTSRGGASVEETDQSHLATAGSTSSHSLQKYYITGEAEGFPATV
# Progesterone receptor (Homo sapiens), sequence (P06401 whole entry, looked up): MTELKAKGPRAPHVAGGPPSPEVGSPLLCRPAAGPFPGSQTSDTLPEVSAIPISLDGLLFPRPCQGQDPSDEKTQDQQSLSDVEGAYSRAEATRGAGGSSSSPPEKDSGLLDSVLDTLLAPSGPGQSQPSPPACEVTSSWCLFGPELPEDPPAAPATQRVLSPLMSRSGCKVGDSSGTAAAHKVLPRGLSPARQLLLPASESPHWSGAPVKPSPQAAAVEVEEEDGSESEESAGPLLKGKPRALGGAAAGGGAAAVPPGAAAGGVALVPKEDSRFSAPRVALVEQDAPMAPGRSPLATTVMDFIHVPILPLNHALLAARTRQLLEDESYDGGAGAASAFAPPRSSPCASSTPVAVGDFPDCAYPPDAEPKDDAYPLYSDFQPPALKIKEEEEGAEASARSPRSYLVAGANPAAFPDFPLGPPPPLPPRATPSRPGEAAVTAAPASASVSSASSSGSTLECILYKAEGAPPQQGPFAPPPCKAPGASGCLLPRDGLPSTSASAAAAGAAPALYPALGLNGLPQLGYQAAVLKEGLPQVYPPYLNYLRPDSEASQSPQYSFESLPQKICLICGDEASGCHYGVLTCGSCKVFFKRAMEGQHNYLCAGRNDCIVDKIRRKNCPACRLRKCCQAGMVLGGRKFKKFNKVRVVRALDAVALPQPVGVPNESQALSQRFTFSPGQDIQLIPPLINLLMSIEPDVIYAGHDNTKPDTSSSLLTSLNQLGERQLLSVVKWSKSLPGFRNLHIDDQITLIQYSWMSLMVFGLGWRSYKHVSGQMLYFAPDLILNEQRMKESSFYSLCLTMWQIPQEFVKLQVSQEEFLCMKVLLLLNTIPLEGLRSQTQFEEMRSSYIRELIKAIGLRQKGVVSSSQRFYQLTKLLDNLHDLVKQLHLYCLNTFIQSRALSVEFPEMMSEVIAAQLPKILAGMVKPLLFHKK
# Androgen receptor (Homo sapiens), sequence (P10275 whole entry, looked up): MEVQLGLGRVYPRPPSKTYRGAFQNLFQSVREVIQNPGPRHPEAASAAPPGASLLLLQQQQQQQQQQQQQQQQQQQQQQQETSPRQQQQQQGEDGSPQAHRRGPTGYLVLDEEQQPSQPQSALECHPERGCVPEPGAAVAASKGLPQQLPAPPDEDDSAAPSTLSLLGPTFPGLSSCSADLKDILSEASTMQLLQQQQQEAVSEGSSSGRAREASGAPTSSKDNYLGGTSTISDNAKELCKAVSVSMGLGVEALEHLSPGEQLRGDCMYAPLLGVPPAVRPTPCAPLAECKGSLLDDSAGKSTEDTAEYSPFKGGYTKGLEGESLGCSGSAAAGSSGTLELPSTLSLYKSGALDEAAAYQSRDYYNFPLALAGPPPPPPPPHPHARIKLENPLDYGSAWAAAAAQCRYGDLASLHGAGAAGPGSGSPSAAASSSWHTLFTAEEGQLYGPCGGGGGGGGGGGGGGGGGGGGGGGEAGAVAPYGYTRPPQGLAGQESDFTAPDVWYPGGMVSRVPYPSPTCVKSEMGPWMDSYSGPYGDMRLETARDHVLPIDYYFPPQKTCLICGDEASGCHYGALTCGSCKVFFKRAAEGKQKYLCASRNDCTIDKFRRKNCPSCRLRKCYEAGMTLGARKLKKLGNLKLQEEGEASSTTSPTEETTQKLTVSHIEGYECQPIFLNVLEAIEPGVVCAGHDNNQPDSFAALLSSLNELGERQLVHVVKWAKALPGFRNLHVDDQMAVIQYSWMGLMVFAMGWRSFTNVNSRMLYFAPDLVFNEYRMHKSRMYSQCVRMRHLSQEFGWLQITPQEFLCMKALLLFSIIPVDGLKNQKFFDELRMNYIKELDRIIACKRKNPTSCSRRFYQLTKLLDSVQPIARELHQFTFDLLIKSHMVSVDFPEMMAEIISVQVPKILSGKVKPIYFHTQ
# Thyrotropin receptor (Homo sapiens), sequence (P16473 whole entry, looked up): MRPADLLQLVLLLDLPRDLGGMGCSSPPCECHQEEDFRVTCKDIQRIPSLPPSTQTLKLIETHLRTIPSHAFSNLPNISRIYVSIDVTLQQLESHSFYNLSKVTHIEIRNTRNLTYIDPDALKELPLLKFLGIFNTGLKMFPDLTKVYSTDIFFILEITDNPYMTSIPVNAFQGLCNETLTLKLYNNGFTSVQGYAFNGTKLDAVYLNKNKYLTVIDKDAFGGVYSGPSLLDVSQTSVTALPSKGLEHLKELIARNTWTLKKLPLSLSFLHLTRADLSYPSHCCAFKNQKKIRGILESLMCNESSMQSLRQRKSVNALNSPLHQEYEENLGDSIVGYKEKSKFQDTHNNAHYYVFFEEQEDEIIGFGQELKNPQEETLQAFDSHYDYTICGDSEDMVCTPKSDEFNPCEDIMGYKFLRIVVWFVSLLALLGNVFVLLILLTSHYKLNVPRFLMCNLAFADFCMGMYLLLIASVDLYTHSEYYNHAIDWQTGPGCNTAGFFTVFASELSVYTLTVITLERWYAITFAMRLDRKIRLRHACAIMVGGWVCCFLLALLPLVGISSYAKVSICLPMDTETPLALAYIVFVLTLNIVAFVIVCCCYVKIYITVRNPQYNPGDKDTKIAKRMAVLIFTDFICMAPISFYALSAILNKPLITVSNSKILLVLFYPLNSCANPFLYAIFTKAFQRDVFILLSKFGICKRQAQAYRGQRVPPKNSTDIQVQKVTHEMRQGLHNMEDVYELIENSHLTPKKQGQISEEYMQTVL
# Estrogen receptor beta (Homo sapiens), sequence (Q92731 whole entry, looked up): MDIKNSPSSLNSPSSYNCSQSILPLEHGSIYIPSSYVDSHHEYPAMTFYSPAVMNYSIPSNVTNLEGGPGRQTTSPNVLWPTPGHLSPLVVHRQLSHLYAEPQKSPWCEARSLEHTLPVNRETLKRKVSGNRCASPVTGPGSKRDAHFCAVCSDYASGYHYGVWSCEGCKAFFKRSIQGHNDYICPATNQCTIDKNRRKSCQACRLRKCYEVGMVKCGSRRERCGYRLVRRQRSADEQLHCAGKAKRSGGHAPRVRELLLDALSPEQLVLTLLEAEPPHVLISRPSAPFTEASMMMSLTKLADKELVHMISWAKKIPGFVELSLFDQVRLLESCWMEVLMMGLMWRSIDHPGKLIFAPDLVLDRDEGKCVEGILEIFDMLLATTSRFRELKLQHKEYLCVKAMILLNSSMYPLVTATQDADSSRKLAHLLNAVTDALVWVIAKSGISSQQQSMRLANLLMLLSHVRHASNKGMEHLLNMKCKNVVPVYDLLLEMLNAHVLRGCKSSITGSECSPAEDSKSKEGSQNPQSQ
SMILES,Potency [1],Potency [2],outcome [3],Potency [4],Potency [5],Potency [6],outcome [7],outcome [8],Potency [9],Potency [10],Potency [11],outcome [12],outcome [13],outcome [14],outcome [15],Potency [16],Potency [17],Potency [18],Potency [19],Potency [20]
COC(=O)c1ccc(OC)cc1,inactive,inactive,inactive,inactive,inactive,inactive,inactive,inactive,inactive,inactive,inactive,inactive,inactive,inactive,inactive,,,,,
CC(C)C(=O)OC/C=C/c1ccccc1,inactive,inactive,inactive,inactive,inactive,,inactive,inactive,inactive,inactive,inactive,inactive,inactive,inactive,inactive,inactive,inactive,inactive,inactive,
CC(C)C(=O)OCC(C)(C)C(O)C(C)C (centres undefined),inactive,inactive,inactive,inactive,inactive,,inactive,,inactive,,inactive,inactive,inactive,inactive,inactive,inactive,,inactive,,
Cc1ccc(C=O)s1,inactive,48.6 µM (active),inactive,inactive,inactive,inactive,inactive,,inactive,inactive,,inactive,inactive,inactive,inactive,,,inactive,inactive,
CC(=O)N(CC(O)CN(C(C)=O)c1c(I)c(C(=O)NCC(O)CO)c(I)c(C(=O)NCC(O)CO)c1I)c1c(I)c(C(=O)NCC(O)CO)c(I)c(C(=O)NCC(O)CO)c1I (centres undefined),inactive,inactive,inactive,inactive,inactive,,inactive,inactive,inactive,inactive,inactive,inactive,,inactive,inactive,inactive,inactive,inactive,inactive,
CC(Oc1c(Cl)cccc1Cl)C1=NCCN1 (centres undefined),inactive,13.3 µM (active),inactive,inactive,inactive,,inactive,inactive,inactive,,,inactive,inactive,inactive,inactive,,inactive,inactive,29.8 µM (active),inactive
OC[C@H]1O[C@@H](O[C@H]2[C@H](O)[C@@H](O)[C@H](O)O[C@@H]2CO)[C@H](O)[C@@H](O)[C@H]1O,inactive,inactive,inactive,inactive,inactive,,inactive,inactive,inactive,inactive,inactive,inactive,,inactive,,inactive,inactive,inactive,inactive,inactive
CCOc1ccc(NS(=O)(=O)c2ccc(N)cc2)nn1,inactive,inactive,inactive,inactive,inactive,inactive,inactive,inactive,inactive,inactive,inactive,inactive,,inactive,,,,inactive,inactive,
CC(=O)Oc1cc(C(C)C)c(OCCN(C)C)cc1C,inactive,inactive,inactive,inactive,inactive,inactive,inactive,,inactive,inactive,inactive,inactive,inactive,inactive,inactive,,inactive,inactive,inactive,
CCCCNCCCC,inactive,inactive,inactive,inactive,inactive,inactive,inactive,inactive,inactive,inactive,inactive,inactive,inactive,inactive,inactive,,inactive,inactive,inactive,
C=CCCC=C,inactive,inactive,inactive,inactive,inactive,,inactive,inactive,19.9 µM (active),,inactive,inactive,inactive,inactive,inactive,inactive,inactive,inactive,inactive,
CCCCCCCCCCCCCCCCOP(=O)([O-])OCC[N+](C)(C)C,inactive,inactive,inactive,inactive,inactive,,inactive,inactive,inactive,inactive,,inactive,inactive,inactive,,,inactive,inactive,inactive,
Cc1c[nH]c(=S)[nH]c1=O,inactive,inactive,inactive,inactive,inactive,,inactive,,inactive,inactive,inactive,inactive,inactive,inactive,,inactive,,inactive,inactive,
CCOC(=O)C1CC(=O)C(=C(O)C2CC2)C(=O)C1 (centres undefined),inactive,inactive,inactive,inactive,inactive,,inactive,inactive,inactive,inactive,inactive,inactive,inactive,inactive,inactive,inactive,,,inactive,
Oc1ccccc1C=NCc1ccccc1,inactive,inactive,inactive,inactive,inactive,inactive,inactive,inactive,inactive,inactive,inactive,inactive,,inactive,inactive,,inactive,,inactive,
CN1CCC[C@@H]1Cc1c[nH]c2ccc(CCS(=O)(=O)c3ccccc3)cc12,inactive,13.3 µM (active),inactive,inactive,inactive,inactive,inactive,inactive,inactive,inactive,inactive,inactive,inactive,inactive,,,,inactive,inactive,
CN(C)Cc1ccccc1,inactive,inactive,inactive,inactive,inactive,,inactive,inactive,inactive,inactive,inactive,inactive,inactive,inactive,inactive,,inactive,inactive,,inactive
